Screen size: about 5,500 compounds; about 2,000 (36%) were called active. Inconclusive results (about 18%) are left out. Rule as the data show it: active = normalized growth mostly below about 0.91 (no sharp cut-off); inconclusive = no clear call, values can overlap the other calls; inactive = mostly above about 0.92. The list shows a part of the results.
Assay: chemical genetic growth profiling, strain panel (AID 1159580);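 also: tested at 20 µM; growth read once vehicle control cultures reached saturation at 30 °C; 1 = growth at the plate median or of vehicle wells; lower values mean less growth of the strain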
Conditions: growth OD
[1] = S. cerevisiae deletion strains, locus YAL013W, strain DEP1, active compounds read low
[2] = S. cerevisiae deletion strains, locus YCL061C, strain MRC1, active compounds read low
[3] = S. cerevisiae deletion strains, locus YDR150W, strain NUM1, active compounds read low
[4] = S. cerevisiae deletion strains, locus YGR229C, strain SMI1, active compounds read low
[5] = S. cerevisiae deletion strains, locus YHR030C, strain SLT2, active compounds read low
[6] = S. cerevisiae deletion strains, locus YJL187C, strain SWE1, active compounds read low
[7] = S. cerevisiae deletion strains, locus YJR075W, strain HOC1, active compounds read low
[8] = S. cerevisiae deletion strains, locus YMR307W, strain GAS1, active compounds read low
[9] = S. cerevisiae deletion strains, locus YNL128W, strain TEP1, active compounds read low
[10] = S. cerevisiae deletion strains, locus YNL322C, strain KRE1, active compounds read low
[11] = S. cerevisiae deletion strains, locus YPL055C, strain LGE1, active compounds read low
[12] = S. cerevisiae deletion strains, locus YPL241C, strain CIN2, active compounds read low
[13] = S. cerevisiae deletion strains, locus YBR229C, strain ROT2, active compounds read low
[14] = S. cerevisiae deletion strains, locus YDL101C, strain DUN1, active compounds read low
[15] = S. cerevisiae deletion strains, locus YDL134C, strain PPH21, active compounds read low
[16] = S. cerevisiae deletion strains, locus YEL061C, strain CIN8, active compounds read low
[17] = S. cerevisiae deletion strains, locus YGR078C, strain PAC10, active compounds read low
[18] = S. cerevisiae deletion strains, locus YHR087W, strain rtc3, active compounds read low
[19] = S. cerevisiae deletion strains, locus YJR043C, strain POL32, active compounds read low
[20] = S. cerevisiae deletion strains, locus YLR039C, strain RIC1, active compounds read low
[21] = S. cerevisiae deletion strains, locus YLR058C, strain SHM2 (second series), active compounds read low
[22] = S. cerevisiae deletion strains, locus YLR085C, strain ARP6, active compounds read low
[23] = S. cerevisiae deletion strains, locus YLR262C, strain YPT6, active compounds read low
[24] = S. cerevisiae deletion strains, locus YML094W, strain GIM5, active compounds read low
[25] = S. cerevisiae deletion strains, locus YMR219W, strain ESC1, active compounds read low
[26] = S. cerevisiae deletion strains, locus YMR263W, strain SAP30, active compounds read low
[27] = S. cerevisiae deletion strains, locus YNL153C, strain GIM3, active compounds read low
[28] = S. cerevisiae deletion strains, locus YNL298W, strain CLA4 (second series), active compounds read low
[29] = S. cerevisiae deletion strains, locus YNR030W, strain Alg12, active compounds read low
[30] = S. cerevisiae deletion strains, locus YPR135W, strain CTF4, active compounds read low

Measured: normalized growth

Cc1ccc(C(=O)Nc2ccc(S(=O)(=O)O)c3cc(S(=O)(=O)O)cc(S(=O)(=O)O)c23)cc1NC(=O)c1cccc(NC(=O)Nc2cccc(C(=O)Nc3cc(C(=O)Nc4ccc(S(=O)(=O)O)c5cc(S(=O)(=O)O)cc(S(=O)(=O)O)c45)ccc3C)c2)c1
inactive: [1] 1.03 | S. cerevisiae deletion strains, locus YAL021C, strain ccr4, active compounds read low 1.03 | S. cerevisiae deletion strains, locus YAL026C, strain drs2, active compounds read low 1 | S. cerevisiae deletion strains, locus YAL030W, strain snc1, active compounds read low 1.01 | S. cerevisiae deletion strains, locus YAL040C, strain CLN3, active compounds read low 0.968 | S. cerevisiae deletion strains, locus YBL061C, strain skt5, active compounds read low 1.01 | S. cerevisiae deletion strains, locus YBR009C, strain hhf1, active compounds read low 0.98 | S. cerevisiae deletion strains, locus YBR023C, strain chs3, active compounds read low 1.04 | S. cerevisiae deletion strains, locus YBR171W, strain sec66, active compounds read low 1.03 | S. cerevisiae deletion strains, locus YBR231C, strain swc5, active compounds read low 1.02 | S. cerevisiae deletion strains, locus YBR279W, strain paf1, active compounds read low 1.02 | S. cerevisiae deletion strains, locus YCL011C, strain gbp2, active compounds read low 1.02 | S. cerevisiae deletion strains, locus YCL016C, strain dcc1, active compounds read low 1.03 | S. cerevisiae deletion strains, locus YCL061C, strain MRC1 (second series), active compounds read low 1 | [2] 1.03 | S. cerevisiae deletion strains, locus YCL069W, strain vba3, active compounds read low 1.01 | S. cerevisiae deletion strains, locus YCR088W, strain abp1, active compounds read low 1.01 | S. cerevisiae deletion strains, locus YDL005C, strain med2, active compounds read low 1.02 | S. cerevisiae deletion strains, locus YDL040C, strain nat1, active compounds read low 1.01 | S. cerevisiae deletion strains, locus YDR001C, strain nth1, active compounds read low 1.01 | S. cerevisiae deletion strains, locus YDR069C, strain doa4, active compounds read low 1.02 | S. cerevisiae deletion strains, locus YDR137W, strain rgp1, active compounds read low 1.05 | [3] 0.998 | S. cerevisiae deletion strains, locus YDR159W, strain sac3, active compounds read low 1 | S. cerevisiae deletion strains, locus YDR195W, strain ref2 1.02 | S. cerevisiae deletion strains, locus YDR297W, strain sur2, active compounds read low 1.01 | S. cerevisiae deletion strains, locus YDR334W, strain swr1, active compounds read low 1.03 | S. cerevisiae deletion strains, locus YDR335W, strain msn5, active compounds read low 1.02 | S. cerevisiae deletion strains, locus YDR363W, strain ESC2, active compounds read low 1.01 | S. cerevisiae deletion strains, locus YDR392W, strain spt3, active compounds read low 0.975 | S. cerevisiae deletion strains, locus YEL003W, strain gim4, active compounds read low 1.01 | S. cerevisiae deletion strains, locus YEL037C, strain rad23, active compounds read low 1.01 | S. cerevisiae deletion strains, locus YEL061C, strain CIN8 (second series), active compounds read low 1.01 | S. cerevisiae deletion strains, locus YER002W, strain NOP16, active compounds read low 1.03 | S. cerevisiae deletion strains, locus YER015W, strain faa2, active compounds read low 0.999 | S. cerevisiae deletion strains, locus YER016W, strain bim1, active compounds read low 1.01 | S. cerevisiae deletion strains, locus YER111C, strain swi4, active compounds read low 1.03 | S. cerevisiae deletion strains, locus YER155C, strain BEM2 (second series), active compounds read low 1.03 | S. cerevisiae deletion strains, locus YFR010W, strain ubp6, active compounds read low 1.01 | S. cerevisiae deletion strains, locus YGL167C, strain pmr1, active compounds read low 1.01 | S. cerevisiae deletion strains, locus YGL173C, strain kem1, active compounds read low 1.02 | S. cerevisiae deletion strains, locus YGL227W, strain vid30, active compounds read low 1.03 | S. cerevisiae deletion strains, locus YGL240W, strain doc1, active compounds read low 1.04 | S. cerevisiae deletion strains, locus YGL253W, strain hxk2, active compounds read low 1.03 | [4] 1.04 | S. cerevisiae deletion strains, locus YHR013C, strain ard1, active compounds read low 1.05 | S. cerevisiae deletion strains, locus YHR027C, strain rpn1, active compounds read low 1.03 | [5] 1.11 | S. cerevisiae deletion strains, locus YHR079C, strain IRE1, active compounds read low 1.1 | S. cerevisiae deletion strains, locus YHR142W, strain chs7, active compounds read low 1.04 | S. cerevisiae deletion strains, locus YJL092W, strain hpr5, active compounds read low 1.02 | S. cerevisiae deletion strains, locus YJL095W, strain BCK1 (second series), active compounds read low 1.01 | S. cerevisiae deletion strains, locus YJL095W, strain BCK1, active compounds read low 1.09 | S. cerevisiae deletion strains, locus YJL115W, strain asf1, active compounds read low 1.03 | S. cerevisiae deletion strains, locus YJL129C, strain trk1, active compounds read low 1.07 | S. cerevisiae deletion strains, locus YJL154C, strain vps35, active compounds read low 1.03 | S. cerevisiae deletion strains, locus YJL164C, strain tpk1, active compounds read low 1 | S. cerevisiae deletion strains, locus YJL166W, strain qcr8, active compounds read low 1.03 | [6] 1.02 | S. cerevisiae deletion strains, locus YJR066W, strain TOR1, active compounds read low 0.998 | [7] 1.01 | S. cerevisiae deletion strains, locus YKL160W, strain elf1, active compounds read low 1.05 | S. cerevisiae deletion strains, locus YKR026C, strain gcn3, active compounds read low 1.02 | S. cerevisiae deletion strains, locus YKR091W, strain srl3, active compounds read low 1.01 | S. cerevisiae deletion strains, locus YLL001W, strain dnm1, active compounds read low 1.07 | S. cerevisiae deletion strains, locus YLL026W, active compounds read low 1.01 | S. cerevisiae deletion strains, locus YLL041C, strain sdh2, active compounds read low 1.02 | S. cerevisiae deletion strains, locus YLR027C, strain aat2, active compounds read low 1.02 | S. cerevisiae deletion strains, locus YLR113W, strain HOG1, active compounds read low 1.12 | S. cerevisiae deletion strains, locus YLR221C, strain rsa3, active compounds read low 1.03 | S. cerevisiae deletion strains, locus YLR258W, strain gsy2, active compounds read low 1 | S. cerevisiae deletion strains, locus YLR262C, strain YPT6 (second series), active compounds read low 1.04 | S. cerevisiae deletion strains, locus YLR320W, strain mms22, active compounds read low 1.07 | S. cerevisiae deletion strains, locus YLR342W, strain FKS1, active compounds read low 1.02 | S. cerevisiae deletion strains, locus YLR357W, strain rsc2, active compounds read low 1.03 | S. cerevisiae deletion strains, locus YLR370C, strain arc18, active compounds read low 1.03 | S. cerevisiae deletion strains, locus YLR384C, strain iki3, active compounds read low 1.01 | S. cerevisiae deletion strains, locus YML120C, strain ndi1, active compounds read low 1.04 | S. cerevisiae deletion strains, locus YMR058W, strain fet3, active compounds read low 1.03 | S. cerevisiae deletion strains, locus YMR125W, strain sto1, active compounds read low 1.06 | S. cerevisiae deletion strains, locus YMR129W, active compounds read low 1.01 | S. cerevisiae deletion strains, locus YMR205C, strain PFK2, active compounds read low 1.06 | S. cerevisiae deletion strains, locus YMR231W, strain pep5, active compounds read low 1.01 | [8] 0.993 | S. cerevisiae deletion strains, locus YNL071W, strain lat1, active compounds read low 1.02 | [9] 1.01 | S. cerevisiae deletion strains, locus YNL175C, strain NOP13, active compounds read low 1.02 | S. cerevisiae deletion strains, locus YNL183C, strain NPR1, active compounds read low 1 | S. cerevisiae deletion strains, locus YNL197C, strain WHI3, active compounds read low 1 | S. cerevisiae deletion strains, locus YNL209W, strain ssb2, active compounds read low 1.02 | S. cerevisiae deletion strains, locus YNL224C, strain SQS1, active compounds read low 1.02 | S. cerevisiae deletion strains, locus YNL248C, strain rpa49, active compounds read low 1.06 | S. cerevisiae deletion strains, locus YNL322C, strain KRE1 (second series), active compounds read low 1.03 | [10] 1.04 | S. cerevisiae deletion strains, locus YNR049C, strain mso1, active compounds read low 1.01 | S. cerevisiae deletion strains, locus YOR001W, strain rrp6, active compounds read low 0.967 | S. cerevisiae deletion strains, locus YOR070C, strain gyp1, active compounds read low 1.02 | S. cerevisiae deletion strains, locus YOR080W, strain dia2, active compounds read low 1.01 | S. cerevisiae deletion strains, locus YOR083W, strain WHI5 (second series), active compounds read low 0.997 | S. cerevisiae deletion strains, locus YOR083W, strain WHI5, active compounds read low 1.04 | S. cerevisiae deletion strains, locus YOR106W, strain vam3, active compounds read low 1.05 | S. cerevisiae deletion strains, locus YOR231W, strain MKK1, active compounds read low 1.11 | S. cerevisiae deletion strains, locus YOR265W, strain rbl2, active compounds read low 1.01 | S. cerevisiae deletion strains, locus YOR270C, strain vph1, active compounds read low 1.11 | S. cerevisiae deletion strains, locus YOR290C, strain snf2, active compounds read low 1.06 | S. cerevisiae deletion strains, locus YPL051W, strain arl3, active compounds read low 1.05 | [11] 1.02 | S. cerevisiae deletion strains, locus YPL078C, strain atp4, active compounds read low 1.06 | S. cerevisiae deletion strains, locus YPL106C, strain sse1, active compounds read low 1.01 | S. cerevisiae deletion strains, locus YPL240C, strain hsp82, active compounds read low 1.01 | [12] 1 | S. cerevisiae deletion strains, locus YPL256C, strain CLN2, active compounds read low 1.14

CSc1nc(N)n(-c2ccccc2)n1
inactive: [1] 1 | [13] 1.02 | [2] 1.02 | [14] 1 | [15] 1.01 | [3] 0.916 | [16] 1.06 | [17] 1 | [4] 0.99 | [5] 1.05 | [18] 1 | [19] 0.989 | [7] 1 | S. cerevisiae deletion strains, locus YKL190W, strain CNB1, active compounds read low 1.01 | [20] 1.03 | [21] 1.02 | [22] 0.995 | [23] 1.09 | [24] 0.988 | [25] 1 | [26] 1 | [27] 1 | [28] 1 | [10] 1 | [29] 1.02 | [11] 0.994 | [12] 1.01 | [30] 1.07 | S. cerevisiae strains, strain wild type, active compounds read low 1.01

CSc1c(-c2ccccc2)c(N)nn1S(=O)(=O)c1ccccc1
inactive: [1] 0.99 | [13] 0.982 | [2] 0.993 | [14] 0.978 | [15] 0.998 | [3] 0.979 | [16] 0.967 | [17] 0.98 | [5] 0.913 | [18] 0.973 | [19] 1.01 | [7] 0.971 | [20] 0.836 | [21] 0.996 | [22] 0.849 | [23] 0.901 | [24] 0.944 | [25] 1 | [26] 0.983 | [8] 0.815 | [9] 0.97 | [27] 1 | [28] 0.907 | [10] 0.987 | [29] 0.951 | [11] 0.994 | [12] 0.943 | [30] 0.945
active: [6] 0.0597
